Screens from PubChem BioAssay.
Sampled rows, rich in hits. Any-hit rate of the full collection: about 1.3%.
E coli Lon inh – inhibitors of E. coli Lon protease, primary screen, biochemical, fluorescence polarization | 360,000 compounds, 0.42% hits | purified E. coli Lon protease | inhibition, % at 7.94 µM | P0A9M0; in the data active = inhibition above about 13%, passing the limit was not always enough;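 also: 0% = enzyme with probe and DMSO and 100% = no enzyme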
MEX-5 binding – MEX-5 zinc finger RNA-binding disruptors – biochemical, C. elegans, fluorescence polarization, MLPCN library, primary screen; Zinc finger protein mex-5 (Caenorhabditis elegans), Q9XUB2; MEX-5/FITC-TCR2 RNA binding; active compounds read low; activity score (negative = inhibition of binding), % at 10 µM; 300,000 compounds, 0.38% hits; AID 1832, 2009;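 active = inhibition past about -25% in most replicates, and total fluorescence under double the plate's negative control median, limit read from the data; inconclusive = replicates evenly split on the limit, or fluorescence at least double controls; inactive = too little inhibition in most replicates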;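 also: 0% = DMSO and -100% = 5 µM competing unlabeled TCR2 RNA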
EBV gp42 block – Epstein-Barr virus gp42 inhibitors, primary screen, biochemical, uHTS, fluorescence polarization; 220,000 compounds, 0.42% hits; AID 1085, 2008; inhibition, % (tested at 21.74 µM); Glycoprotein 42 (Epstein-Barr virus (strain AG876)), Q1HVG2; Fluorescence polarization binding assay, mP read-out; in the data active = inhibition above about 50%
Target sequence (Q1HVG2 whole entry, looked up): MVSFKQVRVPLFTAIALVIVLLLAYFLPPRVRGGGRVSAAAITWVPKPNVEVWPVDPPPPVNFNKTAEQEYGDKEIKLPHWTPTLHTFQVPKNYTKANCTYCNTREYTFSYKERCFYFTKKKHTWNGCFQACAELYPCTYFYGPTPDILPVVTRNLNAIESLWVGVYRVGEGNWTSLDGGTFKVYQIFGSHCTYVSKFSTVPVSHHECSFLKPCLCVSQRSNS
Bcl-xL primary – inhibitors of human Bcl-xL, primary screen, biochemical, fluorescence polarization, HTS; GST-Bcl-xL / FITC-Bim BH3 peptide fluorescence polarization; inhibition, % at 10.9 µM; Bcl-2-like protein 1 (Homo sapiens), Q07817; 320,000 compounds, 0.7% hits; AID 2129, 2009;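 active = inhibition above the mean of all tested compounds plus 3 SD, cutoff set per campaign, cut at about 30% in these data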;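 also: 0% = DMSO wells and 100% = unlabeled Bim-BH3 peptide competitor; inhibitors lower millipolarization by displacing the labeled peptide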
Target sequence (Q07817 whole entry, looked up): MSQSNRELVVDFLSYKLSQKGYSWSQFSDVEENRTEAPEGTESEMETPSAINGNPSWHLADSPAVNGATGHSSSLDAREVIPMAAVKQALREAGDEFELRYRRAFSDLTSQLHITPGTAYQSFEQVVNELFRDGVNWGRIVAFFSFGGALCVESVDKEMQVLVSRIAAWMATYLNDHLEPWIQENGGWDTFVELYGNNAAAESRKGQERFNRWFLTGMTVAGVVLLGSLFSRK
GLD-1 TGE inh – GLD-1/TGE RNA complex disruptors, primary screen, biochemical, fluorescence polarization. Female germline-specific tumor suppressor gld-1 (Caenorhabditis elegans), Q17339. purified GLD-1 + fluorescein TGE RNA. inhibition, % at 5.96 µM. 320,000 compounds, 0.44% hits. AID 2280, 2010;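 active = percent inhibition above a per-plate cutoff, the plate mean of test compounds plus 3 SD, cut at about 30% in these data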;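 also: 0% = DMSO wells with GLD-1 and probe and 100% = wells lacking GLD-1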
GLD-1 TGE cf – GLD-1/TGE RNA binding inhibitors, retest, confirmation, biochemical, fluorescence polarization, triplicate. shares compounds with GLD-1 TGE inh. 550 compounds, 10% hits. GLD-1/FL-TGE RNA fluorescence polarization. inhibition, % at 5.96 µM;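 active = average inhibition across triplicates above the hit cutoff set in the primary screen, cut at about 32% in these data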;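 also: 0% = GLD-1 with RNA probe and DMSO and 100% = wells lacking GLD-1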
* marks the source's active call; other numbers are inactive results.

CC1CCCN(Cc2c(O)ccc3c(=O)c(-c4ccc(Cl)cc4)coc23)C1 (stereo unspecified) was read as E coli Lon inh -5 and MEX-5 binding 1.
`Cc1cc2ccccc2n1CCNC(=O)C1CC1` gave E coli Lon inh 9, MEX-5 binding -1, Bcl-xL primary 22, GLD-1 TGE inh 35* and GLD-1 TGE cf 13.
For CCC1=[N+](C)CCn2c(C)ccc21 the results were E coli Lon inh 3, MEX-5 binding 0, EBV gp42 block -29, Bcl-xL primary -11 and GLD-1 TGE inh -10.
Screening CCCCn1c(N)c(N(Cc2ccccc2OC)C(=O)CN2C(=O)NC(C)(c3ccccc3)C2=O)c(=O)[nH]c1=O (stereo unspecified) returned E coli Lon inh -10, MEX-5 binding -2, Bcl-xL primary -11 and GLD-1 TGE inh 6.
For COC(=O)[C@]1(C)N[C@H](CN(C)S(=O)(=O)c2ccc(C(F)(F)F)cc2)[C@@H]2C(=O)N(C)C(=O)[C@@H]21 the results were E coli Lon inh -15 and GLD-1 TGE inh 2.
For Nc1c(-c2cccc([N+](=O)[O-])c2)nc2ccccn12 the results were E coli Lon inh 6, MEX-5 binding -2, EBV gp42 block 12, Bcl-xL primary 6, GLD-1 TGE inh 32* and GLD-1 TGE cf 43*.
`O=C(CSc1nc2ccccc2n1CCc1ccccc1)N1CCOCC1` gave E coli Lon inh 2, EBV gp42 block -23, Bcl-xL primary -4 and GLD-1 TGE inh 0.
Screening NNC(=O)c1snnc1-c1ccccc1 returned E coli Lon inh 0, MEX-5 binding -1, EBV gp42 block -24, Bcl-xL primary 2 and GLD-1 TGE inh -1.
`CCOC(=O)c1cc2c(ccn2C)n1CC(=O)N(Cc1ccccc1)c1ccc(F)cc1` gave E coli Lon inh 11, MEX-5 binding 0, EBV gp42 block 0, Bcl-xL primary 9, GLD-1 TGE inh 37* and GLD-1 TGE cf 47*.
Screening COC(=O)c1ccc(NC(=O)CSc2nnc(-c3ccccc3Br)n2-c2ccccc2)cc1 returned E coli Lon inh 9, MEX-5 binding 2, Bcl-xL primary 1, GLD-1 TGE inh 46* and GLD-1 TGE cf -5.
CCn1c(CSc2ncccn2)nnc1SCC(=O)N1CCc2ccccc21 was read as E coli Lon inh 1, MEX-5 binding 1, EBV gp42 block -19, Bcl-xL primary 99*, GLD-1 TGE inh 36* and GLD-1 TGE cf -6.
`Cn1c(=O)n(C)c2cc3[nH]cnc3cc21` gave E coli Lon inh -1, MEX-5 binding -3, Bcl-xL primary 8 and GLD-1 TGE inh 5.
For Cc1ccc(-c2cc(C(=O)O)c3cc(Br)ccc3n2)o1 the results were E coli Lon inh 1, MEX-5 binding -20, EBV gp42 block -19, Bcl-xL primary 62*, GLD-1 TGE inh 37* and GLD-1 TGE cf 3.
Screening CCN(c1ccccc1)S(=O)(=O)c1ccc(Cl)c(NC(=O)CSc2n[nH]c(N)n2)c1 returned E coli Lon inh -1, MEX-5 binding 0, EBV gp42 block -17, Bcl-xL primary -1, GLD-1 TGE inh 39* and GLD-1 TGE cf 0.
CCN1CCN(Cc2ccc(NC(=O)c3ccc(C)c(NC(=O)c4ccnnc4)c3)cc2C(F)(F)F)CC1 was read as E coli Lon inh -6, MEX-5 binding 0, EBV gp42 block -9, Bcl-xL primary -1, GLD-1 TGE inh 39* and GLD-1 TGE cf 2.
`Cc1ccc(C(=O)N/C(=C\c2ccc3c(c2)OCO3)C(=O)Nc2ccc(C(=O)O)cc2)cc1` gave E coli Lon inh -5, MEX-5 binding -4, EBV gp42 block 2, Bcl-xL primary 4 and GLD-1 TGE inh -4.
Cc1cc(C(F)(F)F)nn1CC(=O)N1CCOCC1 was read as E coli Lon inh -6, MEX-5 binding 3, EBV gp42 block -15, Bcl-xL primary 2 and GLD-1 TGE inh 2.
`O=C1COc2ccc(C(=O)COC(=O)CCSc3ccccc3)cc2N1` gave E coli Lon inh -7, MEX-5 binding -2, EBV gp42 block -10, Bcl-xL primary -19, GLD-1 TGE inh 59* and GLD-1 TGE cf -9.
`COc1ccc(CCNC(=O)c2ccc(NS(=O)(=O)c3ccc4[nH]c(=O)[nH]c4c3)cc2)cc1` gave E coli Lon inh 0, MEX-5 binding -1, Bcl-xL primary -2 and GLD-1 TGE inh 1.
Screening CCOc1cccc(=O)c2c(C)n(C)c(C)c12 returned E coli Lon inh 11, MEX-5 binding -7, EBV gp42 block 2, Bcl-xL primary 26, GLD-1 TGE inh 40* and GLD-1 TGE cf -4.
COc1ccc2[nH]cc(CCNC(=O)Cc3ccc(F)cc3)c2c1 was read as E coli Lon inh 10, MEX-5 binding 0, Bcl-xL primary 8 and GLD-1 TGE inh -3.
Screening CCOC(=O)N1CCN(C2=Nc3cccc4cccc2c34)CC1 returned E coli Lon inh 2, MEX-5 binding inconclusive, EBV gp42 block 44, Bcl-xL primary 39*, GLD-1 TGE inh 49* and GLD-1 TGE cf 30.
Screening CCNC(=O)CC1SC(=Nc2ccc(C)c([N+](=O)[O-])c2)N(C)C1=O (stereo unspecified) returned E coli Lon inh -8, MEX-5 binding -4, Bcl-xL primary 5, GLD-1 TGE inh 31* and GLD-1 TGE cf 1.
CCCCCCc1cc2cc(S(=O)(=O)c3ccc(C)cc3)c(=O)oc2cc1O was read as E coli Lon inh 0, MEX-5 binding 2, EBV gp42 block -5, Bcl-xL primary 6, GLD-1 TGE inh 39* and GLD-1 TGE cf -4.
For O=C1C2ON(c3ccccc3)C(c3ccncc3)C2C(=O)N1c1ccc(Br)cc1 (stereo unspecified) the results were E coli Lon inh -11, MEX-5 binding 2, EBV gp42 block -7, Bcl-xL primary 2 and GLD-1 TGE inh 2.
`NC(=S)N/N=C/c1ccc(C(F)(F)F)cc1` gave E coli Lon inh -3, MEX-5 binding 1, EBV gp42 block 6, Bcl-xL primary 5 and GLD-1 TGE inh 2.
`O=C(O)c1ccc2c3c(ncnc13)-c1ccccc1C2=O` gave MEX-5 binding inconclusive, EBV gp42 block 76*, Bcl-xL primary 72*, GLD-1 TGE inh 60* and GLD-1 TGE cf 45*.
`O=C(Cn1c2ccccc2c(=O)c2ccccc21)N/N=C/c1cc([N+](=O)[O-])ccc1N1CCCCCC1` gave E coli Lon inh 0, MEX-5 binding -1, EBV gp42 block -93, Bcl-xL primary 9 and GLD-1 TGE inh 0.
